Assay outcomes (PubChem)
CYP2C9 inhib – blocks human cytochrome P450 2C9 | P11712 | CYP2C9 Supersomes, luciferin-H conversion, luminescence | inhibition, % at 5 µM | 96,000 tested, 20% active | AID 777;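 active = blocking of liver enzyme CYP2C9 beyond about 50% at 5 µM, limit read from the data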
CYP2C19 inhib – blocks human cytochrome P450 2C19; inhibition, % at 5 µM; 96,000 tested, 21% active; CYP2C19 Supersomes, luciferin-H EGE luminescence, 30 min;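 active = CYP2C19 inhibition above a set limit at 5 µM in the primary screen, cut at about 50% in these data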;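 also: plate controls were negative control wells for no effect and 2.5 mM tranylcypromine positive control for full effect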
CYP2C9 act – CYP2C9 (human) activation; P11712; recombinant CYP2C9, luciferin-H conversion, luminescence; hits give high values; factor 1 = untreated enzyme, 0 = blocked; activation factor at 5 µM; 96,000 tested, 1.4% active; AID 1024;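 active = activation factor of 2 or more for CYP2C9 at a 5 µM dose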;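 also: 0 = sulfaphenazole-blocked wells and 1 = vehicle-only wells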
PTK2B oligo ant – blocks oligomerization of human Pyk2 in cells; Q293 cells, Pyk2 FERM NanoBiT luminescence; hits give low values; AID 1347419; z-score (the deposit names both 25 µM and 10 µM); Q14289; 99,000 tested, 0.83% active;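 active = Z-score of -3 or lower, scaled per plate to the spread of control and sample wells; inactive = z-score above -3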;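 also: negative z-score means lost luminescence so less FERM oligomerization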
Target sequence (Q14289 whole entry, looked up): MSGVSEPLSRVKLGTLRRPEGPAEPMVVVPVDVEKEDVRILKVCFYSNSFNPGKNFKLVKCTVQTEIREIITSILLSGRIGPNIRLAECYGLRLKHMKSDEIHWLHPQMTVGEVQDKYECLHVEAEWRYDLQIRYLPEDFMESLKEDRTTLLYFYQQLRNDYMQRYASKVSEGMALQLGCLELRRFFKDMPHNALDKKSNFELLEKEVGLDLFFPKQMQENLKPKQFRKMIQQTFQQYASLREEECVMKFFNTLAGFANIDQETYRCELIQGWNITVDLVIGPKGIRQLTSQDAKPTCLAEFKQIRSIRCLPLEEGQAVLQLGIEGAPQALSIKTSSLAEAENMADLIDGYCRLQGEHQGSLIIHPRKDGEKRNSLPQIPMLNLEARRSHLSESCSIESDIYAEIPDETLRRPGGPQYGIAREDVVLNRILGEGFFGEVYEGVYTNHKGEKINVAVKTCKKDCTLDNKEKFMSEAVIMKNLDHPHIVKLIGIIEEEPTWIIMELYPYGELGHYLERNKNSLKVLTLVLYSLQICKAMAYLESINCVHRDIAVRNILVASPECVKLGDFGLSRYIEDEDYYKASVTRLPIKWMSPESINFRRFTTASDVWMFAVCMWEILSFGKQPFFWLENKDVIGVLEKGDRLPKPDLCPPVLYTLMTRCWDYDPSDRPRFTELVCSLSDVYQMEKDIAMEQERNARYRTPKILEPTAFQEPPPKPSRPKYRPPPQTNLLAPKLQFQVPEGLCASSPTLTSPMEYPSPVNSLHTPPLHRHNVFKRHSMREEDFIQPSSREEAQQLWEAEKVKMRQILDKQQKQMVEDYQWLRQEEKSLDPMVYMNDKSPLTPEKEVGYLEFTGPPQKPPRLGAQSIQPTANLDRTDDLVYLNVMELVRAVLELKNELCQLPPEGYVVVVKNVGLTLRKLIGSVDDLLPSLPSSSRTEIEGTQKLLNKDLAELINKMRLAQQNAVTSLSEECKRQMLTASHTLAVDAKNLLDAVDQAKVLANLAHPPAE
CYP2C19 act – cytochrome P450 2C19 (human) activation; recombinant CYP2C19, luciferin-H EGE luminescence; hits give high values; 0 = fully inhibited enzyme, 1 = untreated enzyme; activation factor at 5 µM; AID 1025; P33261; 96,000 tested, under 10 active;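 active = activation factor of at least 2 at 5 µM in the primary screen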;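 also: 0 = wells with 2.5 mM tranylcypromine and 1 = vehicle-only wells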
Starred values were filed as active, the others as inactive. Most compounds without a hit are left out; they make up all but 28% or so of the library.

Screening CC(C)CNC(=O)CCCc1c[nH]c2ccccc12 returned CYP2C9 inhib -113.6, CYP2C19 inhib 63.3*, CYP2C9 act 2.1*, PTK2B oligo ant -0.56 and CYP2C19 act 0.4.
COc1ccc(OC)c(NC(=O)c2ccccc2NS(=O)(=O)c2cccc3cccnc23)c1 was read as CYP2C9 inhib 92.1*, CYP2C19 inhib 76.9*, CYP2C9 act 0.1, PTK2B oligo ant -0.36 and CYP2C19 act 0.2.
Screening c1ccc(-c2nnc(-c3ccccc3)c(-c3c[nH]c4ccccc34)n2)cc1 returned CYP2C9 inhib -1.8, CYP2C19 inhib -15.8, CYP2C9 act 1, PTK2B oligo ant -0.91 and CYP2C19 act 1.2.
Screening Cc1c(C(=O)Nc2ccc3c(c2)OCCO3)sc2nc(-c3ccccc3)cn12 returned PTK2B oligo ant -3.65*.
CS(=O)(=O)N(CC(N)=O)c1ccc(F)c(Cl)c1 was read as CYP2C9 inhib 5.8, CYP2C19 inhib 16.1, CYP2C9 act 0.9, PTK2B oligo ant 1.46 and CYP2C19 act 0.8.
`COc1cccc(/C(O)=C2/C(=O)C(=O)N(CCN3CCOCC3)C2c2cccs2)c1` (stereo not drawn) gave CYP2C9 inhib 10.5, CYP2C19 inhib 18.4, CYP2C9 act 0.9, PTK2B oligo ant -0.49 and CYP2C19 act 0.8.
`O=C1Nc2ccc(S(=O)(=O)N3CCOCC3)c3cccc1c23` gave CYP2C9 inhib -18.3, CYP2C19 inhib 59.2*, CYP2C9 act 1.2, PTK2B oligo ant 0.52 and CYP2C19 act 0.4.
Screening CCc1c(O)cc2n(c1=O)-c1ccc(Cl)cc1C2(C)C returned PTK2B oligo ant -0.28.
For Cc1ccccc1CS(=O)(=O)c1nnc([C@H](Cc2ccccc2)NC(=O)OC(C)(C)C)o1 the results were CYP2C9 inhib 66.2*, CYP2C19 inhib 27.8, CYP2C9 act 0.3, PTK2B oligo ant -0.44 and CYP2C19 act 0.7.
For O=C(N/N=C/c1ccc(Br)cc1)c1ccccc1-n1cccc1 the results were CYP2C9 inhib 53.9*, CYP2C19 inhib 85.1*, CYP2C9 act 0.5, PTK2B oligo ant -0.99 and CYP2C19 act 0.1.
Screening COc1cccc(N(CC(=O)Nc2ccc3c(c2)OCO3)S(=O)(=O)c2ccccc2)c1 returned CYP2C9 inhib 70.7*, CYP2C19 inhib 6.8, CYP2C9 act 0.3, PTK2B oligo ant -3.07* and CYP2C19 act 0.9.
Cc1ccnc(NS(=O)(=O)c2ccc(NC(=O)c3ccc(C)o3)cc2)n1 was read as PTK2B oligo ant 0.08.
Cc1ccc(S(=O)(=O)N2C(=O)C(c3ccccc3)SC2=Nc2ccccc2)cc1 (stereo not drawn) was read as CYP2C9 inhib 21.2, CYP2C19 inhib 13.8, CYP2C9 act 0.8, PTK2B oligo ant -0.01 and CYP2C19 act 0.9.
For CC1(C)C(=O)C2(C(=O)NCc3ccccc3)CCC1C2 (stereo not drawn) the results were CYP2C9 inhib 8.1, CYP2C19 inhib 69.8*, CYP2C9 act 0.9, PTK2B oligo ant 0.13 and CYP2C19 act 0.3.
For Cc1ccc(Cn2nnc3c(=O)[nH]c(C4CCCN(S(=O)(=O)c5ccccc5)C4)nc32)cc1 (stereo not drawn) the results were CYP2C9 inhib 25.7, CYP2C19 inhib 13.4, CYP2C9 act 0.7, PTK2B oligo ant -1.73 and CYP2C19 act 0.9.
O=C(O)CCCN=CC1=C(O)C(C(=O)c2ccccc2)CCC1=O (stereo not drawn) was read as PTK2B oligo ant 1.03.
For NC(=O)CSCc1cccc(Br)c1 the results were PTK2B oligo ant -0.59.
Screening C=CCNC(=O)C1CCN(S(=O)(=O)c2ccccc2)CC1 returned CYP2C9 inhib -33.8, CYP2C19 inhib 45.2, CYP2C9 act 1.3, PTK2B oligo ant 0.39 and CYP2C19 act 0.5.
Screening CC(C)CCn1nnnc1C(C(C)C)N1CCC(C(N)=O)CC1 (stereo not drawn) returned PTK2B oligo ant -0.09.
`Cc1cc(C)nc(SCC(=O)Nc2ccccc2[N+](=O)[O-])n1` gave CYP2C9 inhib -9.9, CYP2C19 inhib 25.8, CYP2C9 act 1.1, PTK2B oligo ant 0.38 and CYP2C19 act 0.7.
For COc1ccc(C2c3c(oc4ccc(Cl)cc4c3=O)C(=O)N2Cc2ccco2)cc1OC (stereo not drawn) the results were CYP2C9 inhib 17.6, CYP2C19 inhib 5.4, CYP2C9 act 0.8 and CYP2C19 act 0.9.
For CCCCOCCCNS(=O)(=O)c1ccccc1 the results were CYP2C9 inhib 13.1, CYP2C19 inhib 43.7, CYP2C9 act 0.9, PTK2B oligo ant -0.59 and CYP2C19 act 0.6.
Screening COc1ccc(C(=O)CC(Nc2ccc([N+](=O)[O-])cc2)c2ccc(Cl)cc2)cc1 (stereo not drawn) returned CYP2C9 inhib 78.1*, CYP2C19 inhib 66.6*, CYP2C9 act 0.2, PTK2B oligo ant -0.65 and CYP2C19 act 0.3.
For CC(=O)Nc1ccc(S(=O)(=O)n2nc(-c3ccc(C)cc3)nc2N)cc1 the results were CYP2C9 inhib -5.1, CYP2C19 inhib 50.0*, CYP2C9 act 1.1, PTK2B oligo ant 0.35 and CYP2C19 act 0.5.
`COc1ccc(C2CC(C(F)(F)F)n3nc(CO)c(Cl)c3N2)cc1OC` (stereo not drawn) gave CYP2C9 inhib 98.3*, CYP2C19 inhib 77.3*, CYP2C9 act 0, PTK2B oligo ant 2.02 and CYP2C19 act 0.2.
Screening O=C(CCN1CCCCCC1)Nc1cccc(F)c1 returned CYP2C9 inhib 1.8, CYP2C19 inhib -21.3, CYP2C9 act 1, PTK2B oligo ant -0.07 and CYP2C19 act 1.2.
Screening O=C(NC1CCCC1)c1sc(=S)n2c1[nH]c(=O)c1ccccc12 returned CYP2C9 inhib 93.0*, CYP2C19 inhib 28.1, CYP2C9 act 0.1, PTK2B oligo ant -3.14* and CYP2C19 act 0.7.
For Cc1cc(C(=O)CSc2nnc(-c3ccccc3)n2-c2ccccc2)c(C)n1-c1ncn[nH]1 the results were CYP2C9 inhib 57.8*, CYP2C19 inhib 61.8*, CYP2C9 act 0.4, PTK2B oligo ant -3.16* and CYP2C19 act 0.4.
Screening COc1ccc(C)cc1NC(=O)CN1CCN(S(=O)(=O)c2ccc(F)cc2)CC1 returned CYP2C9 inhib 22.7, CYP2C19 inhib 52.5*, CYP2C9 act 0.8, PTK2B oligo ant 0.22 and CYP2C19 act 0.5.
`Cc1ccc(Oc2ccc(S(=O)(=O)N3CCOCC3)cc2C(N)=O)c(-n2nc3ccccc3n2)c1` gave CYP2C9 inhib 44.7, CYP2C19 inhib 23.4, CYP2C9 act 0.6, PTK2B oligo ant -0.97 and CYP2C19 act 0.8.
O=C(Nc1ccc(Cl)c([N+](=O)[O-])c1)c1cnccn1 was read as PTK2B oligo ant 4.7.
COc1cccc(NC(=O)C2C3C=CC(O3)C2C(=O)NCc2cccnc2)c1 (stereo not drawn) was read as CYP2C9 inhib 3.6, CYP2C19 inhib 11.5, CYP2C9 act 1, PTK2B oligo ant 0.03 and CYP2C19 act 0.9.
COC(=O)c1oc2ccc(Br)cc2c1NC(=O)CCN1CCOCC1 was read as CYP2C9 inhib 55.2*, CYP2C19 inhib 44.9, CYP2C9 act 0.4, PTK2B oligo ant 0.34 and CYP2C19 act 0.6.
Screening Cc1nc2ccccc2nc1OCC(=O)NCc1ccc2c(c1)OCO2 returned CYP2C9 inhib 10.9, CYP2C19 inhib 51.1*, CYP2C9 act 0.9, PTK2B oligo ant 0.24 and CYP2C19 act 0.5.
